# Data reported in ChEMBL document CHEMBL4513146, “CO-ADD screening of Karazin Kharkiv National University (Ukraine) compounds”.
# Potency and affinity values are given separately.
# Key:
# [1] = tested on: Klebsiella pneumoniae; details: Concentration 32 ug.mL-1;; ASSAY_TEST Inhibition of Bacterial Growth; detection method Absorption (OD600); MEDIA CAMHB; plate type 384well; NBS; CORNING #3640; time 18 hr
# [2] = tested on: Candida albicans; details: Concentration 32 ug.mL-1; ASSAY_TEST Inhibition of Fungal Growth; detection method Absorption (OD530)
# [3] = tested on: Cryptococcus neoformans; details: Concentration 32 ug.mL-1; ASSAY_TEST Inhibition of Fungal Growth; detection method Resazurin; Absorption (OD600-OD570); plate type 384well; NBS; CORNING #3640
SMILES,Inhibition [1] [%],Inhibition [2] [%],Inhibition [3] [%]
Cc1ccc(C)c(NC(=O)Cn2nc3c(N4CCCC(C)C4)nccn3c2=O)c1 (stereo not given),3.52,2.37,-8.1
Cc1cc2nn(CC(=O)N3CCOCC3)c(=O)n2c(Nc2ccc(C)c(F)c2)n1,15.3,1.38,-5.57
COc1ccc(CNC(=O)Cn2nc3c(N4CCN(c5ccccc5C)CC4)nccn3c2=O)cc1,-11.16,37.75,-4.67
O=S(=O)(c1cccn2c(SCc3c(F)cccc3Cl)nnc12)N1CCCC1,5.57,-0.64,-6.69
Cc1nnc2c(=O)n(CC(=O)Nc3ccc(F)cc3)c3ccccc3n12,10.46,0.41,-6.03
O=C(Cn1nc2c(SC3CCCCC3)nccn2c1=O)NCc1ccc(F)cc1,9.17,0.24,-16.51
C=Cc1ccc(CN(c2ccc(Cl)cc2)S(=O)(=O)c2cccn3c(C)nnc23)cc1,7.52,0.36,-8.75
CC(=O)c1cccc(NC(=O)CSc2nnc3ccc(C(=O)Nc4cccc(F)c4)cn23)c1,7.28,5.29,-6.79
CCc1ccc(Cn2c(=O)c3sccc3n3c(=O)n(Cc4c(F)cccc4Cl)nc23)cc1,5.71,1.83,-25.59
Cc1ccc(-c2nnc3c(=O)n(CC(=O)Nc4cc(C)cc(C)c4)c4ccccc4n23)cc1,11.28,-1.05,-21.63
CCc1nnc2c(SCC(=O)Nc3cccc(C(C)=O)c3)nc3ccccc3n12,17.43,-0.1,-10.94
Cc1ccc(-c2ccc3nnc(CCC(=O)NCc4cccc(Br)c4)n3n2)cc1,20.54,1.13,-54.18
Cc1ccc(-c2cc3c4nn(CC(=O)NCc5ccc(Cl)cc5)c(=O)n4ccn3n2)cc1C,7.6,2,-10.6
COc1cccc(-n2ccn3c(-c4ccc([N+](=O)[O-])cc4)nnc3c2=O)c1,6.14,1.66,-18.73
O=C(Cn1nc2c(SC3CCCCC3)nccn2c1=O)Nc1ccccc1F,4.58,0.33,-26.33
Cc1ccc(C(=O)CSc2nnc3c(=O)n(-c4ccc(F)cc4)ccn23)c(C)c1,5.21,2.78,-8.55
COc1cccc(Cn2nc3n(CCC(=O)NC4CCCCC4)c(=O)c4ccccc4n3c2=O)c1,9.79,5.45,-13.5
COc1cccc(CNC(=O)CSc2nnc3c4cc(-c5ccc(C)cc5)nn4ccn23)c1,-13.2,4.52,-12.58
CCOc1ccc(N(Cc2ccccc2)S(=O)(=O)c2ccc3nncn3c2)cc1,6.93,2.75,-0.95
Cc1cc2nn(CC(=O)Nc3ccc(F)cc3F)c(=O)n2c(Nc2ccc(C)c(F)c2)n1,8.43,24.78,-2.94
O=S(=O)(c1ccc2nncn2c1)N(Cc1ccccc1F)c1ccc2c(c1)OCCO2,4.19,7.13,-6.58
O=C(CCc1nnc2c3cc(-c4ccc(Cl)cc4)nn3ccn12)N1CCN(c2ccccn2)CC1,12.64,-0.78,-16.65
O=C(Cn1nc2ccc(C(=O)NCc3ccccc3)cn2c1=O)Nc1ccc2c(c1)OCO2,7.16,3.87,-36.87
COc1ccccc1-n1ccn2c(SCc3ccc(C)cc3)nnc2c1=O,5.79,2.57,-9.44
Cc1ccc(NC(=O)Cn2nc3c(SCc4ccc(Cl)cc4)nccn3c2=O)c(C)c1,13.7,0.54,-21.97
O=c1c2sccc2n2c(=O)n(Cc3ccc(F)cc3)nc2n1CCc1ccccc1,5.57,0.78,-5
O=C(CSc1nnc2c(=O)n(-c3ccc(F)cc3)ccn12)NCC1CCCO1 (stereo not given),7.61,4.29,-18.42
Cc1cccc(C)c1NC(=O)Cn1nc2c(Sc3ccccc3)nccn2c1=O,-1.09,0.55,-9.17
CC(=O)c1ccc(NC(=O)Cn2nc3c(SC4CCCCC4)nccn3c2=O)cc1,4.71,0.5,-15.4
COc1ccc(N2CCN(C(=O)Cn3nc4c(Oc5cccc(C)c5C)nccn4c3=O)CC2)cc1,15.7,-0.29,-13.03
